Measurements reported in PubChem BioAssay (NCI).
The panel holds about 79,000 compounds, 15% with a hit somewhere; the sample as a whole holds those more often. The source made the active and inactive calls. Rule as the data show it: active = growth inhibition above about 70%; inactive = the rest.

test: NCI Yeast Anticancer Drug Screen. Data for the rad18 strain (AID 177); settings: S. cerevisiae rad18 mutant growth inhibition; at 100.0 µM; stronger effect = higher value
Method in brief: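 Measured value is growth inhibition of a yeast strain bearing a DNA repair alteration, referenced to vehicle-treated cells.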

SMILES | growth inhibition
Cc1cccc2c(C(O)CBr)cc(-c3ccc(Cl)cc3)nc12 (stereo not drawn) | 88% (active)
CN(C)C[C@H]1CC[C@@H](CN(C)C)C1=O | 87% (active)
CC1=C(SCCO)C(=O)c2ccccc2C1=O | 51% (inactive)
COC(=O)CCNc1c2ccccc2nc2cccc([N+](=O)[O-])c12 | 97% (active)
CC(/C=C/c1ccc2c(c1)OCO2)[N+](=O)[O-] (stereo not drawn) | 99% (active)
COC(=O)C1=C(C)NC(C)=C(C(=O)OCCCN2CCC(c3ccccc3)(c3ccccc3)CC2)C1c1cccc([N+](=O)[O-])c1 (stereo not drawn) | 88% (active)
CCOC(=O)c1cnc2c(C(F)(F)F)cccc2c1N=[N+]=[N-] | 94% (active)
O=[N+]([O-])c1cc2no[n+]([O-])c2cc1N1CCCCC1 | 96% (active)
COC(=O)c1ccc(NCC2=CC(=O)C=CC2=O)cc1O | 95% (active)
CCCCCCCCNC(=O)C1=C(C)NC(C)=C(C(=O)NCCCCCCCC)C1 | 2% (inactive)
S=C(Nc1ccc(Cl)c(Cl)c1)SCc1ccc2c(c1)OCO2 | 96% (active)
O=S(=O)(CCCl)c1ccccc1Cl | 98% (active)
Nc1ccccc1CC(O)C(=O)O (stereo not drawn) | 90% (active)
CN(C)c1ccc(Sc2ccc3nc(N)nc(N)c3c2)cc1 | 11% (inactive)
CC(C)C1=CCC2C(=C1)CCC1C(C)(C(=O)O)CCCC21C (stereo not drawn) (tested in a mixture with another compound) | 88% (active)
Cc1ccc(S(=O)(=O)Oc2cc(Cl)c(Cl)cc2Cl)cc1 | 11% (inactive)
CSC(=S)Nc1cc(C)ccn1 | 75% (active)
CC(C)c1cc(C(C)C)c(O)c(C([O-])[O-])c1.CC(C)c1cc(C(C)C)c(O)c(C([O-])[O-])c1.CC(C)c1cc(C(C)C)c(O)c(C([OH2+])[OH2+])c1.CC(C)c1cc(C(C)C)c(O)c(C([OH2+])[OH2+])c1.[Cu+2].[Cu+2].[OH3+].[OH3+] | 87% (active)
Cc1cc(I)ccc1N | 87% (active)

SMILES | growth inhibition
CC(Br)C(=O)c1ccc2cc(Br)c3ccccc3c2c1 (stereo not drawn) | 22% (inactive)
O=C(Nc1ccccc1)OCCc1ccc(Cl)c(Cl)c1 | 53% (inactive)
O=Cc1cccc2ccc3ccccc3c12 | 98% (active)
O=[N+]([O-])CC(SCc1ccccc1)c1ccc2c(c1)OCO2 (stereo not drawn) | 98% (active)
Cc1cc(O)cc(O)c1N=Nc1ccc([N+](=O)[O-])cc1 | 32% (inactive)
CCCCCCCCCCCCCC[N+](C)(CC(=O)[O-])Cc1ccccc1 (stereo not drawn) | 99% (active)
CC1=NN(c2cccc(Cl)c2)C(=O)C1 | 8% (inactive)
CC(=O)OCc1ccc(O)c(C=O)c1 | 89% (active)
Cc1ccc2ccc3cccc4ccc1c2c34 | 82% (active)
Cc1nc(-[n+]2nc(-c3ccncc3)nn2-c2ccccc2)sc1C | 45% (inactive)
C(CCSC1=NCCN1)CSC1=NCCN1 (tested in a mixture with another compound) | 99% (active)
CCCCCCCCCCC(=O)Cl | 89% (active)
COC1C=COC2(C)Oc3c(C)c(O)c4c(c3C2=O)/C(=N/C2CCC(O)OC2C)C=C(NC(=O)/C(C)=C\C(=O)C2CC2C(O)C(C)C(O)C(C)C(OC(C)=O)C1C)C4=O (stereo not drawn) | 48% (inactive)
S=c1[nH]nc(Nc2ccc(Cl)cc2)s1 | 94% (active)
O=C1CSC(/C=C/c2ccccc2)N1c1ccc(-c2ccc(-n3c(-c4ccccc4)nc4ccccc4c3=O)cc2)cc1 (stereo not drawn) | 46% (inactive)
O=C1C=CC(=O)N1c1ccc2c(c1)Cc1cc(NC(=O)C(F)(F)F)ccc1-2 | 82% (active)
Brc1ccc(-c2cc3c(cc2C2SCCS2)OCO3)cc1 | 56% (inactive)
C[CH2][Sn]([CH2]C)([O]C(=O)C(OC(C)=O)c1ccccc1)[O]C(=O)C(OC(C)=O)c1ccccc1 (stereo not drawn) | 92% (active)
Cc1ccc2ccc(O)cc2c1 | 69% (inactive)
